Fewer than 10 of roughly 1,300 compounds were called active. Only a sample is shown. Values without a mark were called inactive. The rule behind the calls is not given here.
These compounds were tested against N-formyl peptide receptor 2 (Homo sapiens) (UniProt P25090) (assay: FPRL1 fluorescent ligand binding inhibitors, primary screen, selectivity assay for FPR ligand SAR project, cell-based, flow cytometry, HTS counterscreen (AID 725)). Conditions: FPRL1-expressing cells, stronger effect = higher value, concentration not given here.
N-formyl peptide receptor 2 (Homo sapiens), sequence (P25090 whole entry, looked up): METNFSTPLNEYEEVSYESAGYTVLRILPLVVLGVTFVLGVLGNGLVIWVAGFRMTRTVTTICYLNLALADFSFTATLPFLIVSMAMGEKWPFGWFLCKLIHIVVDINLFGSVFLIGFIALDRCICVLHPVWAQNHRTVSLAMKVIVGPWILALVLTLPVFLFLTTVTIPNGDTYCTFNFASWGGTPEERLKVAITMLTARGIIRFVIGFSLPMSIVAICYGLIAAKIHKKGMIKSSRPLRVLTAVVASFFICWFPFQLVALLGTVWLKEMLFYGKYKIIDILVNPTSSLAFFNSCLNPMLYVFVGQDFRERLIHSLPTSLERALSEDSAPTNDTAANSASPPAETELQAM

Compound	inhibition
COC(=O)c1c(NC(=O)c2cc(OC)c(OC)c(OC)c2)sc(C)c1C	-10.3%
O=C1C(=O)N(c2ccccn2)C(c2cccnc2)/C1=C(/O)c1ccccc1 (configuration not stated)	4.3%
COC(=O)c1c(NC(=O)c2ccc(F)cc2)sc(C)c1C	-4.9%
Cc1ccc(C2/C(=C(\O)c3ccc(Cl)cc3)C(=O)C(=O)N2CCN2CCOCC2)cc1 (configuration not stated)	0.3%
COC(=O)c1c(NC(=O)c2cncc(Br)c2)sc2c1CCCC2	-1.3%
O=C1C(=O)N(CCN2CCOCC2)C(c2ccncc2)/C1=C(\O)c1ccccc1 (configuration not stated)	0.7%
COc1ccc(CN2CCc3c(c(=O)n4ncc(C(=O)O)c4n3C)C2)cc1	-3.9%
COc1ccc(C2/C(=C(\O)c3ccccc3)C(=O)C(=O)N2CCN2CCOCC2)cc1 (configuration not stated)	0.4%
COc1ccc(OC)c(C(=O)CC2(O)C(=O)N(C)c3ccccc32)c1 (configuration not stated)	1.1%
COc1ccc(C2SCC(=O)N2c2ccccc2)cc1 (configuration not stated)	0%
O=C(c1ccc(F)cc1)N(Cc1ccco1)Cc1ccccc1Cl	-1.7%
C=CCOc1ccccc1/C=C1/C(=O)NN(c2ccc(C)c(Cl)c2)C1=O	-5.7%
O=C(O)CCN1C(=O)C(=O)/C(=C(/O)c2ccccc2)C1c1ccccc1[N+](=O)[O-] (configuration not stated)	1.1%
CCN(CC)C(=O)c1c(NC(=O)c2cccc(C)c2)sc2c1CCCCC2	0.5%
COc1ccc(C2C(C(=O)N3CCCC(C)C3)c3ccccc3C(=O)N2C)cc1 (configuration not stated)	2.3%
Cc1cc(C)cc(N2C(=O)N(c3ccccc3Cl)C3CS(=O)(=O)CC32)c1 (configuration not stated)	2.6%
CCOC(=O)c1cc(C(C)C)sc1NC(=O)CCCC(=O)O	-4.7%
CN(C)CCCN1C(=O)C(O)=C(C(=O)c2ccco2)C1c1ccccc1 (configuration not stated)	9.4%
CCOc1cc(C2C(C(=O)c3ccco3)=C(O)C(=O)N2CC2CCCO2)ccc1O (configuration not stated)	0.5%

Compound	inhibition
CCOc1ccc(N(C)C(=O)[C@H]2[C@@H]3C[C@@H]4[C@H]2C(=O)O[C@@H]4C3)cc1	19.5%
CCOC(=O)Cc1c(C)nc2c(C#N)c(C)[nH]n2c1=O	5.1%
CCCN(C(=O)[C@H]1[C@@H]2C[C@@H]3[C@H]1C(=O)O[C@@H]3C2)c1ccccc1F	15.9%
COC(=O)c1c[nH]n2c(=O)c3c(nc12)C(=O)N(Cc1ccccc1)C3	-4.5%
CCOC(=O)c1c(NC(=O)c2ccccc2C(=O)O)sc(C)c1C	-6.4%
CCOC(=O)COc1ccc2c(=O)c(-c3ccccc3OC)c(C(F)(F)F)oc2c1	-6.1%
COCCCN1C(=O)C(=O)/C(=C(/O)c2ccccc2)C1c1ccc(Br)cc1 (configuration not stated)	3.8%
Cc1ccc(C2/C(=C(\O)c3ccccc3)C(=O)C(=O)N2c2nnc(C)s2)cc1 (configuration not stated)	-1.8%
Cc1cccc(C(=O)N2c3ncnn3C(c3ccccc3)CC2c2ccccc2)c1 (configuration not stated)	-15.7%
O=C(CCCC(=O)c1ccccc1)Nc1cc(F)ccc1F	-27.4%
COc1ccccc1C1SCCN1S(=O)(=O)c1ccc(F)cc1 (configuration not stated)	11.3%
Cc1onc(-c2c(Cl)cccc2Cl)c1C(=O)N1CCCCCC1	-6.1%
CN1C(=O)c2ccccc2C(C(=O)N2CCCC2)C1c1cccs1 (configuration not stated)	-3%
O=C(O)C1CCCCC1C(=O)Nc1ccc(O)cc1 (configuration not stated)	-4.1%
Cc1cccc(C(CC(=O)O)NS(=O)(=O)c2ccc(C)cc2C)c1 (configuration not stated)	-12.7%
O=C(Oc1ccc2c(=O)c(Oc3ccccc3Br)c(C(F)(F)F)oc2c1)c1cccs1	-1.4%
COc1ccc(C2/C(=C(\O)c3ccc(C)cc3)C(=O)C(=O)N2CCN2CCOCC2)c(OC)c1 (configuration not stated)	-7%
CCc1ccc(Oc2c(C(F)(F)F)oc3c(CN4CCOCC4)c(O)ccc3c2=O)cc1	-5.8%
Cc1ccc(F)cc1N1C(=O)CSC1c1ccc(Br)cc1 (configuration not stated)	1.5%

Compound	inhibition
NC(=O)c1c(NC(=O)C2C3C=CC(C3)C2C(=O)O)sc2c1CCCCC2 (configuration not stated)	7.3%
Cc1ccc(/C(O)=C2\C(=O)C(=O)N(CCN3CCOCC3)C2c2cccs2)cc1 (configuration not stated)	-5.9%
CCC(=O)N1c2ccccc2CC1C(=O)N1CCN(CC)CC1 (configuration not stated)	5.1%
O=C(C(c1ccccc1)N1Cc2ccccc2C1=O)N1CCCCCC1 (configuration not stated)	1.9%
CCc1cc2c(=O)c(-c3ccc4c(c3)OCO4)c(C(F)(F)F)oc2c(CN(C)C)c1O	-3%
Cc1ccc(C(=O)O)cc1NC(=O)C1C2CCC(C2)C1C(=O)O (configuration not stated)	3.8%
COc1ccccc1C(=O)NC(C)c1nc2ccccc2n1Cc1ccccc1C (configuration not stated)	-0.5%
CN1C(=O)C2(/C(=C(/O)c3ccccc3)C(=O)C(=O)N2CC2CCCO2)c2ccccc21 (configuration not stated)	-3.7%
Cc1cc(C)c(NC(=O)CSc2nncn3c2cc2occc23)c(C)c1	12%
COc1ccc(OC)c(C2SCCN2S(=O)(=O)c2ccc(C)cc2)c1 (configuration not stated)	6.1%
CCc1cccc(C)c1NC(=S)N(Cc1ccco1)C(C)c1cccs1 (configuration not stated)	-5.9%
CCC(Sc1nc2ncccc2o1)C(=O)Nc1ccccc1OC (configuration not stated)	-16.4%
COc1ccc(-c2c(C)[nH]n3c(=O)c4c(nc23)CCCC4)cc1	-4.2%
COc1ccc(C2C(C(=O)c3ccc(C)o3)=C(O)C(=O)N2Cc2cccnc2)cc1OC (configuration not stated)	2.3%
Cc1ccc(C2/C(=C(\O)c3ccccc3)C(=O)C(=O)N2CCN2CCNCC2)cc1 (configuration not stated)	7.6%
CCOC(=O)c1c(NC(=O)c2ccc(Cl)cc2)sc2c1CCC(C)C2 (configuration not stated)	-4.7%
COc1ccccc1NC(=O)CSc1nncn2c1cc1occc12	34.6% (active)
O=C(c1ccccc1F)N1c2ncnn2C2(CCCCC2)[C@@H]2CCCC[C@@H]21	2.4%
CCC(=O)Oc1ccc2c(C)c(Cc3ccccc3)c(=O)oc2c1C	-5.7%
